# Only some compounds are listed: those with a hit (about 19% of all), similar ones and a draw of the others.
# DT40 TDP1 CPT = qHTS for Inhibitors of human tyrosyl-DNA phosphodiesterase 1 (TDP1): qHTS in cells in presence of CPT. Potency, µM (titrated, usually from 46.2 µM), for the others: top-dose activity change, negative = growth inhibition, usual class: inhibitors. chicken DT40 Tdp1-/-;hTDP1 cells + 20 nM CPT, ATP luminescence, 48 h. 420,000 compounds, 12% hits; also: potency is read from the fitted curve at half-maximal effect; nearly all actives have a fitted effect of over 55% in size
#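 Chicken DT40 Tdp1-/- cells complemented with human TDP1, 400 cells/well, exposed to compounds plus 20 nM camptothecin for at least 48 h at 37 C; viability read as ATP content by CellTiter-Glo luminescence.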
# DT40 TDP1 no CPT = qHTS for Inhibitors of human tyrosyl-DNA phosphodiesterase 1 (TDP1): qHTS in cells in absence of CPT. DT40 Tdp1-/- hTDP1 cells, no CPT, ATP luminescence, 48 h. Potency, µM (top dose mostly 46.2 µM), for inactives: top-dose activity change, negative = growth inhibition, hits mostly inhibitors. 420,000 compounds, 15% hits. AID 686978, 2013; also: potency is read from the fitted curve at half-maximal effect; nearly all actives have a fitted effect of over 55% in size
#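 Camptothecin absent (DMSO only). Human TDP1-complemented DT40 knockout cells, 400 cells/well, 37 °C for minimum 48 hr; ATP measured via CellTiter-Glo, 30 min dark incubation, luminescence.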
# HT1080 IDH1KD tx = qHTS for induction of synthetic lethality in tumor cells producing 2HG: qHTS for the HT-1080-IDH1KD cell line. HT-1080 IDH1 knockdown viability, ATP luminescence, 48 h. Potency, µM (highest dose often 46.1 µM), for inactives: at the top dose activity, negative = toxicity, usual class: cytotoxic. 360,000 compounds, 2% hits;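 also: potency is read from the fitted curve at half-maximal effect; 0% = DMSO wells and -100% = cell-free medium wells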
#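 In this qHTS, HT-1080 cells depleted of IDH1 are exposed for 48 h at 37 °C to compound titrations. Toxicity is scored from CellTiter-Glo luminescence, with DMSO as full viability and medium alone as none.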
# HT1080NT lethal = qHTS for induction of synthetic lethality in tumor cells producing 2HG: qHTS for the HT-1080-NT fibrosarcoma cell line; HT-1080-NT fibrosarcoma viability, CellTiter-Glo ATP luminescence, 48 h; Potency, µM (titrated, usually from 46.1 µM), without a hit: top-dose activity, negative = less viability, usual class: cytotoxic; 360,000 compounds, 1.6% hits; AID 686970, 2013;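 also: NT is the 2HG producing partner of a matched IDH1 knockdown line; potency is read from the fitted curve at half-maximal effect; 0% = DMSO-treated cells and -100% = media-only wells without cells; nearly all actives have a fitted effect of over 55% in size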
#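 Viability by CellTiter-Glo luminescence after 48 h compound exposure at 37C of HT-1080-NT cells (750/well, RPMI, 5% FBS). % activity scaled between DMSO wells and medium-only wells, then curve-fitted and categorized by curve class.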
# IL1B secr inh = qHTS for Inhibitors of Inflammasome Signaling: IL-1-beta AlphaLISA Primary Screen; THP-1 LPS/ATP IL-1B secretion, AlphaLISA, 16 h; active compounds read low; activity change, % at 57.5 µM; 360,000 compounds, 4.7% hits; AID 743279, 2014; in the data active = activity change below about -50%; inconclusive = mostly about -30% to -49%
#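 Secreted IL-1B measured by AlphaLISA bead assay after 16 h compound exposure of THP-1 cells; compounds (final up to 57.5 uM) added 1 h before LPS (250 ng/mL) and ATP (1.25 mM) stimulation; lower signal means less secretion.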
# * marks the source's active call; other numbers are inactive results; ? = inconclusive; · = no result shown. Unless noted, calls follow the shape of the dose curve; as a rule, active = well fitted curve in the direction sought with a large enough effect; inconclusive = small, poorly fitted or top-dose-only effect, or another doubt; inactive = no such curve, though single readings can be large; an effect the other way counts as inactive or inconclusive. Unless noted, % is scaled to controls: 0 for no effect and ±100 for the full control effect.
SMILES,DT40 TDP1 CPT,DT40 TDP1 no CPT,HT1080 IDH1KD tx,HT1080NT lethal,IL1B secr inh
O=C(Nc1ccc(Oc2ccccc2)nc1)C1CCN(Cc2ccccc2)CC1,?,-28%,-29%,?,?
COc1cccc(CN2CCC2(C)C(=O)Nc2ccc3c(c2)OCO3)c1F (configuration not stated),23µM*,?,?,-9%,-28
O=C(CN1CCN(S(=O)(=O)c2ccccc2)CC1)Nc1ccc2c(c1)CCC2,?,15µM*,-10%,-23%,?
CC(C)(C)NC(=O)CSc1nnc(-c2ccccc2)c(-c2ccccc2)n1,-15%,?,-13%,-28%,-84*
Cc1c[n+](CC(=O)c2ccccc2)cs1,-10%,-17%,15%,21%,-1
Nc1c(C(=O)Nc2ccc(F)c(F)c2)sc2nc(-c3ccncc3)ccc12,0%,-5%,·,·,·
COc1cccc(N2CCN(C(=S)Nc3ccccc3OC)CC2)c1,19%,-7%,8%,14%,16
CCN(C(=O)COC(=O)C12CC3CC(CC(NC(C)=O)(C3)C1)C2)C1CCCCC1,?,21µM*,10%,8%,15
Cc1cc(C)n2nc(SC(C)C(=O)N3CCCC3)nc2n1 (configuration not stated),0%,6%,5%,0%,-2
O=C(NC(=S)N1CCCCCC1)c1ccc(Cl)cc1Cl,?,?,-4%,-4%,17
COc1ccc(C2NC(=O)C(C#N)=C(S)N2c2ccc(C)cc2)cc1OC (configuration not stated),?,?,-1%,3%,-3
CCOc1ccccc1NC(=O)c1nc(SC(C)C)ncc1Cl,?,18µM*,·,·,·
CN(CCO)c1nc(-c2cccs2)nc2ccccc12,18µM*,?,-21%,-24%,·
COCCn1c(C)cc(C(=O)CSc2cc(C)c3ccc(OC)cc3n2)c1C,?,16µM*,-17%,-20%,6
COc1cccc(CN2CCC2(C)C(=O)Nc2ccc(C)c(O)c2)c1F (configuration not stated),12µM*,12µM*,?,?,-52*
O=C(CSCc1ccc(Cl)cc1)Nc1ccc(S(=O)(=O)N2CCOCC2)cc1,?,?,-12%,-9%,5
CC1CN(c2nc3c(c(=O)[nH]c(=O)n3C)n2Cc2ccccc2F)CC(C)O1 (configuration not stated),6%,3%,-1%,5%,22
Cc1ccc(NC(=O)/C(=C\c2ccccc2)NC(=O)/C=C/c2ccccc2)cc1,-10%,-2%,19%,8%,-25
C/C(=N\Nc1cc(C)nc(NCc2ccccc2)n1)c1cccc([N+](=O)[O-])c1,8.2µM*,2.9µM*,0%,6%,-16
COc1ccc(-n2cc(-c3ccccc3)c3c(NCCc4ccc(OC)c(OC)c4)ncnc32)cc1,23µM*,21µM*,·,·,·
Cc1cc(NC(=O)c2ccc(Cl)c(S(=O)(=O)N3CCCCC3)c2)no1,-30%,?,?,-10%,7
Cn1c(=O)c2c(nc(CN3CCOCC3)n2CCCO)n(C)c1=O,-4%,-6%,12%,11%,14
CCN(CC)c1ccc(CN(C(=O)c2cccs2)C2CCS(=O)(=O)C2)cc1 (configuration not stated),?,?,-6%,4%,-28
CCOc1ccc(NC(=O)CC2C(=O)N(c3ccc(C)cc3)C(=O)N2Cc2ccc(OC)cc2)cc1 (configuration not stated),?,23µM*,·,·,·
O=S(c1ccccc1)c1ccccc1,-2%,-1%,18%,-4%,-14
SMILES,DT40 TDP1 CPT,DT40 TDP1 no CPT,HT1080 IDH1KD tx,HT1080NT lethal,IL1B secr inh
CCCCn1c(SCc2nnc(-c3ccccc3)o2)nc2c1c(=O)n(C)c(=O)n2C,15µM*,10µM*,10%,11%,-13
COc1ccc(CCNC(=O)Nc2cccs2)c(OC)c1,-8%,-1%,27%,21%,23
Cc1ccc(C(=O)n2c3ccccc3c3ccccc32)cc1,5.8µM*,6.5µM*,6.5µM*,?,43
CC(C)c1nn2c(=O)cc(COC(=O)c3cccc(NC(=O)CCc4ccccc4)c3)nc2s1,11%,-11%,·,·,·
COc1ccccc1C(=O)Nc1nnc(-c2ccc3c(c2)CCCC3)o1,?,23µM*,-16%,-17%,-63*
COc1ccc(NC(=O)CSc2nnc3n2CCCCC3)cc1S(=O)(=O)N(C)C,-1%,-2%,0%,0%,-6
COc1ccccc1-c1noc(CCC(=O)Nc2cccnc2)n1,-28%,?,-2%,0%,30
CCOCCCNC(=O)C1CCCN(c2ncnc3onc(C)c23)C1 (configuration not stated),16µM*,21µM*,·,·,·
Cc1ccc(NC(=O)N(Cc2ccc3c(c2)OCO3)Cc2cc3cc4c(cc3[nH]c2=O)OCCO4)cc1,18µM*,?,4%,9%,?
COc1ccc(CNCc2cc3c(C(C)(C)C)nn(-c4ccccc4)c3[nH]c2=O)cc1,26µM*,18µM*,?,?,10
COc1ccc(CCN2CC(O)=C(c3nc(C)cs3)C2=N)cc1OC,-1%,-13%,-10%,-25%,-1

# Bioassay records (PubChem)
